# PubChem BioAssay AID1508600 (Functional Genomics Laboratory (NCATS/FGL), 2020)
# Out of some 53,000 sequences screened, about 3,700 (7%) were called active. Only a selection was taken, and actives are over-represented in it overall. A number with no mark means an inactive call.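 The calls were made as follows: active = gene knockdowns whose robust z-score for IL-1 alpha signal is at least 2 or at most -2, so actives lie on both sides; inactive = the rest.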
# Assay: Components of the Cytosolic LPS Sensing Pathway: Gene Identification via Genome-wide siRNA Screen;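 also: robust z of the log signal after scaling to non-targeting control siRNA wells of the plate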
# Conditions: RAW264.7 macrophages, IL-1a HTRF, actives lie on both sides, screened at 100 nM (by protocol), cells primed 5 h with Pam3CSK4 first
# Outline: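 Supernatant IL-1a by HTRF from RAW264.7 cells primed with Pam3CSK4 (5 hours) and transfected with LipidA (24 hour) after 48h siRNA knockdown at 100 nM; cell viability checked with CellTiter-Glo.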
row,Sequence,z-score
1,ACCUGUGAUGGUGGAGACUTT against AF067061,0.577
2,GUGGCAGCACGACCUAUUCTT against Alyref2,-0.175
3,CGAUUACUUGGAAAACCAATT against Ifne,-1.21
4,GCCUCAACAUGAUCCCGAGTT against Ccdc172,-3.34 (active)
5,GCUACAGAACCUGCUCUACTT against Thoc5,0.391
6,GGCAAGAAAGAAAGGCCAATT against Rps23,0.00872
7,CCCGGUUGUCUGGAUAUGATT against Map3k3,-2.39 (active)
8,GGAGAAGUCAUGAAACAAATT against Prkn,0.349
9,GGUUGGAAAUGAAAUCAAUTT against Erc2,2.36 (active)
10,CCUUCCUGUCCAUGUACCUTT against Olfr412,0.879
11,GGAGCAUUCAAAUUACAUCTT against Ccni,4.62 (active)
12,CCUGAUGCACUACUCGUCUTT against Dmbx1,-0.131
13,GGGAAAGCAUCGUAGACUCTT against Eid2,0.0738
14,GGCUCUAACUAUUAUGUGCTT against Psmc4,-2.9 (active)
15,GAACUACCUGGACUUCCACTT against Cox6b1,2.5 (active)
16,GGAUACAAUCCUUUUGGAUTT against Dnajb1,0.205
17,GGCUCAUUCCUCUUCUUCCTT against Serhl,-3.08 (active)
18,GGUAUGUAGGAAUUACAGUTT against AI606181,2.49 (active)
19,AUGUGGCAAAACCUUUGCATT against Zfp960,0.615
20,GCUAACCAGUGAUCCUACATT against Olfr846,0.471
21,GCCCAUUAUGAAACUGAAGTT against Nfatc3,1.45
22,GCACAGGUUCAAGUGGAACTT against Prnd,-1.41

row,Sequence,z-score
1,GCUGUAAUUCCUAAGUUAUTT against Ubxn6,0.268
2,GCGUGUUCGCUUCUUGCUATT against Trub2,-0.614
3,GGAGUCUUGCUCUAUAUAATT against Arpc5,1.26
4,GCGUAUUACAGACAGUGACTT against Izumo1,0.023
5,GGACAUUCUCAAAUCUUGATT against Praf2,0.244
6,CCCUAGUGCAGUGAUAACUTT against 1700016D06Rik,0.938
7,GCACAUGGGAGACUAUGAATT against Necab2,-1.14
8,GGCUGUGACUUUUGAUCUATT against Prelid3b,0.46
9,GGAAGAAUGUGAUGACUCATT against Zfp11,-0.471
10,GCCAUACAUAAACUACAAUTT against Gulo,-0.175
11,GGAGAAGAGCAGAAUAUGCTT against Baz1a,-1.48
12,GGAGCAGGACGAGAAUCAATT against Cdkn1c,3.62 (active)
13,GCACAGAAAUAUUAAAGUCTT against Foxp4,-1.7
14,GCUCACUUGUAGUGCUUUATT against Arf2,1.88
15,GCAGCUGUCCGUAUAUCUUTT against Uxt,0.377
16,GCUUAGUGACCAUCUCCGUTT against Epop,0.236
17,GGAGGUUUUCCGAAGUAUUTT against Pnpt1,1.2
18,GCUUCGAAGCAACAUCCGATT against Rims3,-0.00729
19,GGCUAAUAGACUUAUUAGGTT against Cdip1,0.45
20,GGUUGAUGAAAAAACUGUATT against Itsn2,0.755
21,GGUUGUGAUCAAUUAUUCATT against Evl,1.27
22,CGCAGACAACAAAGUAGAATT against Sars,0.738

row,Sequence,z-score
1,CCACACUUUUCAGUAUAAUTT against Lin54,0.897
2,GGAACCUUUCAGAAAUAUATT against Calhm5,-0.53
3,GCUAUAUAAAGGCUGAGUATT against Emilin3,-0.128
4,GGAACAUUUGAAGUGCAAATT against Ilf2,-0.45
5,GCUAUGAAGCAAUUGUGGATT against Fasn,-0.527
6,GGGUCUUAUCUCGAUGAGGTT against Flt3l,-0.199
7,GGCAAAUUAUUAGUACAGUTT against Gabpa,1.41
8,GGCCUUGAAGCAGAAGUCUTT against Gfra1,-1.21
9,GGCUAUGGACCGAAAGAUUTT against Dgcr6,-1.42
10,GGAUGUUGAACAAAAGAAGTT against Abce1,-0.863
11,GGAGUUGACCACACUGCUUTT against Smtn,-1.09
12,CGCAAACAAACCUUAACAGTT against Maneal,2.21 (active)
13,GGAACACAUUACCUCAAUUTT against Lipt2,-0.705
14,CGCUCGUUACCUAAAGCAGTT against Nwd1,-2.78 (active)
15,GGCUUUAAUGUGUCAGUACTT against Slc25a5,-0.228
16,GGUCAAACUGAAGAAGGAGTT against Slc7a7,-1.24
17,GGUCUUGUGGUGGUACUACTT against Elovl2,1.77
18,CCAUCUAUGGUAUGGAGCGTT against Abcg4,0.606
19,GGAAUAUUCAGAAUCCCUCTT against Tnfaip8l3,-0.762
20,GGUGACUGGUUUGUUGCUUTT against Pstk,-1.39
21,GGGAUGUGAUAGUUCAUAATT against Stil,-0.304
22,GGCAAUAGCUACACCUUCATT against Csf1r,1.9

row,Sequence,z-score
1,GGGAACUUCCUUGAGAAGATT against Mgat4d,0.654
2,CGUUCAUGUUGUAAGUAUCTT against Olfr1196,0.461
3,GCGAGGUGUCUCUAUCAACTT against Mrpl11,3.37 (active)
4,GCUUGAUUAGGUAGGAAUATT against Stk32a,-0.388
5,GGAAACUUUUACUUCACAGTT against P3h1,-0.322
6,GCCUAUGUAAAUAGUGCUGTT against Mt3,0.549
7,GCAACUGUUCUACGUCUGATT against Tmprss2,1.63
8,GGAUGAGUUAAGUUUCUCATT against Sh3d19,-1.57
9,GCAACUUGGGAACUCUUUGTT against Pnpla7,-1.77
10,GGGUUUCCACAGACAAUGUTT against V1rg10,-0.837
11,GGUGAUGUUUUAUGGCAGGTT against Olfr1335,0.329
12,GGGAGAGGACGACAUUUACTT against Otx2,0.645
13,GGUCCUACAAAAAGAUGGATT against Mettl7b,-0.536
14,GCUCAUGAUCAUAUCAUGATT against 1810055G02Rik,0.647
15,GCACGAGAGACAUUUCUCCTT against Kat7,-2.32 (active)
16,GGAGAUCUCCUCAGCCACATT against Gemin4,-2.14 (active)
17,GGGCAAGUAUGGGCAGUUCTT against Ppp1ca,0.0965
18,GGGACCGUGAAGAAAAUUUTT against Tmed11,-0.926
19,GCAUUCAAUCUGCAGAGGGTT against Olfr888,-2.48 (active)
20,GGCAAAGUUGUCCUAAGGUTT against Rab27b,2.54 (active)
21,GGCCUUCACUGGUUAAAAUTT against Ankrd6,0.0966
22,CCAAUUUCCUUUCAGACUGTT against Cxxc4,-1.2

row,Sequence,z-score
1,GGUGUUGCUUAUCAUCGGCTT against Mrgprh,-2.03 (active)
2,GGACAAUGUGAUGAAGAUUTT against Fgfr3,-0.843
3,GGAAAGACACAGAUAAUAATT against Arvcf,-1.28
4,GGACAGUAUAGUGGAGAUCTT against Fgf22,1.66
5,GGCGAACACUGUCAUGAAUTT against Spin4,3.37 (active)
6,CGAAACACUCAAGGUUGUATT against Creb3l2,-0.314
7,GGGAAAUUAUUACCAAAAGTT against N4bp1,-0.83
8,GGAGUACCUGUGGUGCAUUTT against Ahcy,0.213
9,GGCCAACUGGAGAUAGAUATT against Tamm41,1.19
10,CCUACGACUUCUACUACAUTT against Chst8,1.69
11,GGCACUUUCGGGAAUUCACTT against Nup160,-2.5 (active)
12,GCAGUCCUCGUCCUCAAAGTT against Btbd10,2.16 (active)
13,CCAGAAAAAAGAUUGUACATT against Hesx1,-0.43
14,GGAUGAAUGGAGAACUGAATT against Afap1l1,-1.21
15,GCGGAAGUCGGAUUUUAUCTT against Kif1c,3.01 (active)
16,GGGUGUCAUAUAUAUUGCUTT against Gpr83,0.889
17,CGCCAUGUUUAACAAAUUGTT against Limk2,-2.22 (active)
18,GGACGGUAGCCAUAUUAAUTT against Spink2,-0.385
19,CCCAAUUAAUGAUCACCCATT against Tlcd2,-3.04 (active)
20,CGUGCAAGCAGUGAUUUUGTT against Smpx,-1.33
